Source: PubChem BioAssay (NCATS)
Records with an inconclusive call do not appear. Active and inactive are the calls of the source. The call rests on the fitted dose curve; in most records, active means well fitted inhibition curve with a large enough effect; inconclusive means small, poorly fitted or top-dose-only effect; inactive means flat fitted curve, though single readings scatter.

Assay: qHTS for Inhibitors of Plasmodium falciparum (7G8) proliferation (AID 504316);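 further: 0% = DMSO vehicle and -100% = 0.29 µM artemisinin full kill; nearly all actives have a fitted effect of over 65% in size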
Conditions: P. falciparum 7G8 in erythrocytes, SYBR Green DNA, 72 h; series mostly up to 6.7 µM; activity change, negative = inhibition: at the top concentration
Method in brief: (§1)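 Erythrocytes infected with P. falciparum line (0.3% parasitemia, 2.5% hematocrit final) incubated with compounds 72 h at 37 °C, 5% CO2; SYBR Green lysis buffer added, fluorescence read next day. Normalized to 0.29 uM artemisinin and DMSO.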

| SMILES | Potency | activity change, negative = inhibition |
| --- | --- | --- |
| CCCCC1=CC2=C(c3ccco3)C(=O)C(C)(OC(=O)c3ccc(OC)cc3)C(=O)C2=CN1CC1CC1 (stereo not given) | inactive | – |
| COC(=O)C[C@H]1c2ccccc2[C@@H]2C(=C[C@@H](C)[C@H]3C(=O)N(O)C(=O)[C@H]32)N1C(=O)OC | – | -3.77% (inactive) |
| C=CCN1C(=O)CC[C@@]23C1=NC(C(=O)OC)=C(C(=O)OC)[C@@H]2N(C)c1ccccc13 | – | 0.143% (inactive) |
| CCN1C(=NCc2cccc(Cl)c2)N[C@@H](CCc2ccccc2)[C@H](C(=O)OC)[C@H]1C | – | 2.05% (inactive) |
| CO[C@H](C1CCCCC1)[C@H](C)C=CCC(=O)OCCCc1ccccc1 | – | -2.09% (inactive) |
| COC(=O)CCCC1=CC2=C(c3ccccc3)C(=O)C(C)(OC(=O)C3CCCC3)C(=O)C2=CN1CCCCO (stereo not given) | inactive | – |
| COC(=O)N[C@H](C(C(=O)OC)=C(C)NCc1ccccc1)c1ccc(Cl)cc1 | – | -7.76% (inactive) |
| CC=COC(=O)N[C@@H](c1cccc(C)c1)[C@]1(C(=O)OCC)CCCC1=O | – | 5.7% (inactive) |
| COC[C@H]1O[C@@H](c2c(OC)cc(OC)cc2OC)[C@H](OC)[C@@H](OC)[C@H]1OC | – | 1.01% (inactive) |
| CCCCC1=CC2=C(c3ccco3)C(=O)C(C)(OC(=O)c3ccc(OC)cc3)C(=O)C2=CN1CCN1CCOCC1 (stereo not given) | inactive | – |
| COCCN1C(=O)NC(c2cccc(F)c2)C(C(C)=O)=C1C (stereo not given) | – | 6.98% (inactive) |
| COC(=O)[C@H]1O[C@@H](c2cc(OC)c(C)c(OC)c2O)[C@H](C)[C@@H](O)[C@@H]1C | – | 2.34% (inactive) |
| C=C(C)C(O)C=CC=Cc1ccccc1 (stereo not given) | – | -4.43% (inactive) |
| COC(=O)[C@H]1[C@@H](c2ccccc2)NC(=O)N(Cc2ccccc2)[C@@H]1C | – | 13.7% (inactive) |
| COC(=O)N[C@H](C(C(=O)OC)=C(C)NCc1ccccc1)c1ccco1 | – | 12.2% (inactive) |
| C[C@@H]1CC2=CCCC2[C@]2(O1)C(=O)Nc1cccc(Br)c12 (stereo not given in full) | – | 3.08% (inactive) |
| C=CCN=C1N[C@@H](c2ccccc2)[C@H](C(=O)OC)[C@@H](C)N1CC | – | 9.82% (inactive) |
| O=C(Oc1ccccc1)[C@H]1O[C@H]1c1ccccc1 | – | 2.67% (inactive) |
| CC(=O)OC[C@H]1O[C@H](C#Cc2ccccc2)C=C[C@H]1O | – | 11% (inactive) |
| CCN1C(=O)NC(c2cccs2)C(C(C)=O)=C1C (stereo not given) | – | 0.816% (inactive) |

| SMILES | Potency | activity change, negative = inhibition |
| --- | --- | --- |
| C=C(C(C)=O)C(O)c1ccc(Cl)cc1 (stereo not given) | – | -7.82% (inactive) |
| CCN1C(=O)N[C@@H](CCc2ccccc2)[C@H](C(C)=O)[C@H]1C | inactive | – |
| COC(=O)C(C(=O)OC)C1c2ccccc2C=C(C2CC2)N1C(=O)OC (stereo not given) | inactive | – |
| C=CCOC(=O)C(C(C)=O)[C@@H](NC(=O)OC)c1ccc(Cl)cc1 (stereo not given in full) | – | 7.21% (inactive) |
| COC1=C[C@H](C(=O)NCCNC(C)=O)[C@H](C)[C@@H](c2ccccc2)CC1=O | – | 4% (inactive) |
| C=CCOC(=O)C(C(=O)CC)[C@@H](NC(=O)OC)c1ccc(F)cc1 (stereo not given in full) | – | 3.46% (inactive) |
| CCOC(=O)C(c1ccc(OC)c(OC)c1)C1c2ccccc2C=C(C)N1C(=O)OC (stereo not given) | – | -15.9% (inactive) |
| COCC1=Cc2cc3c(cc2C(C(C(=O)OC)C(=O)OC)N1C(=O)OC)OCO3 (stereo not given) | inactive | – |
| O=C1[C@@H]2[C@H]3[C@H](O)[C@H](O)CC(=NOC[C@@H](O)COCc4ccco4)[C@H]3CC[C@H]2C(=O)N1C[C@@H]1CCCO1 | – | 12.2% (inactive) |
| CCC=CCCC(OC(=O)c1ccc(Br)cc1)C1=CCCCC1=O (stereo not given) | – | -9.5% (inactive) |
| C[C@H]1C[C@@H](C)O[C@@]2(C1)C(=O)Nc1ccccc12 | – | -10.4% (inactive) |
| C=C(C(C)=O)C(O)c1ccc([N+](=O)[O-])cc1 (stereo not given) | – | -8% (inactive) |
| C[C@H]1Cc2c(-c3ccccc3)nc3c(c2CO1)CN(C(=O)NCc1ccco1)CC3 | inactive | – |
| C=C(C)C(=O)C=CCCCC=CC(=O)OCC | – | 1.11% (inactive) |
| COc1ccc(O[C@H]2C=C[C@@H](c3ccccc3)O[C@H]2COC(=O)CCC(C)=NO[C@@H](C)c2cc(-c3c(C)cc(C)cc3C)no2)cc1 | – | -11.3% (inactive) |
| COc1cccc2c1[C@H](C=Cc1ccccc1)[C@@H]([C@H](O)CO)OC2 | – | -4.66% (inactive) |
| CC[C@H](C)[C@@H](NC(=O)O[C@@H]1C(=O)c2cc(OC)ccc2O[C@H]1c1ccc(OC)c(Br)c1)C(=O)OC | – | 4.26% (inactive) |
| CCOC(=O)NN=C1C[C@@H](O)[C@@H](O)[C@@H]2[C@H]3C(=O)N(Cc4ccc5c(c4)OCO5)C(=O)[C@@H]3CC[C@@H]12 | – | -3.38% (inactive) |
| CN1c2ccccc2[C@@]2(O)C(=O)[C@@]1(C)[C@@H]1c3ccccc3C[C@H]12 | – | -5.64% (inactive) |
| COC(=O)C1C[C@@]23C(=NN=C(SC)C2N(C)c2ccc(OC)cc23)N1C(C)=O (stereo not given in full) | – | -5.48% (inactive) |

Assay: qHTS for Inhibitors of Plasmodium falciparum (HB3) proliferation (AID 504318);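 further: 0% = DMSO vehicle and -100% = artemisinin control; nearly all actives have a fitted effect of over 60% in size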
Conditions: P. falciparum HB3 in erythrocytes, SYBR Green DNA, 72 h; series mostly up to 7.21 µM; activity change, negative = inhibition: at the top concentration
Method in brief: as §1

| SMILES | Potency | activity change, negative = inhibition |
| --- | --- | --- |
| CCCCC1=CC2=C(c3ccco3)C(=O)C(C)(OC(=O)c3ccc(OC)cc3)C(=O)C2=CN1CC1CC1 (stereo not given) | inactive | – |
| COC(=O)C[C@H]1c2ccccc2[C@@H]2C(=C[C@@H](C)[C@H]3C(=O)N(O)C(=O)[C@H]32)N1C(=O)OC | – | -2.61% (inactive) |
| C=CCN1C(=O)CC[C@@]23C1=NC(C(=O)OC)=C(C(=O)OC)[C@@H]2N(C)c1ccccc13 | – | -4.11% (inactive) |
| CCN1C(=NCc2cccc(Cl)c2)N[C@@H](CCc2ccccc2)[C@H](C(=O)OC)[C@H]1C | – | 4.96% (inactive) |
| CO[C@H](C1CCCCC1)[C@H](C)C=CCC(=O)OCCCc1ccccc1 | – | 1.96% (inactive) |
| COC(=O)CCCC1=CC2=C(c3ccccc3)C(=O)C(C)(OC(=O)C3CCCC3)C(=O)C2=CN1CCCCO (stereo not given) | inactive | – |
| COC(=O)N[C@H](C(C(=O)OC)=C(C)NCc1ccccc1)c1ccc(Cl)cc1 | – | 0.661% (inactive) |
| CC=COC(=O)N[C@@H](c1cccc(C)c1)[C@]1(C(=O)OCC)CCCC1=O | – | 9.25% (inactive) |
| COC[C@H]1O[C@@H](c2c(OC)cc(OC)cc2OC)[C@H](OC)[C@@H](OC)[C@H]1OC | – | -0.227% (inactive) |
| CCCCC1=CC2=C(c3ccco3)C(=O)C(C)(OC(=O)c3ccc(OC)cc3)C(=O)C2=CN1CCN1CCOCC1 (stereo not given) | inactive | – |
| COCCN1C(=O)NC(c2cccc(F)c2)C(C(C)=O)=C1C (stereo not given) | – | -3.17% (inactive) |
| COC(=O)[C@H]1O[C@@H](c2cc(OC)c(C)c(OC)c2O)[C@H](C)[C@@H](O)[C@@H]1C | – | 0.79% (inactive) |
| C=C(C)C(O)C=CC=Cc1ccccc1 (stereo not given) | – | 0.598% (inactive) |
| COC(=O)[C@H]1[C@@H](c2ccccc2)NC(=O)N(Cc2ccccc2)[C@@H]1C | – | 3.88% (inactive) |
| COC(=O)N[C@H](C(C(=O)OC)=C(C)NCc1ccccc1)c1ccco1 | – | -1.55% (inactive) |
| C[C@@H]1CC2=CCCC2[C@]2(O1)C(=O)Nc1cccc(Br)c12 (stereo not given in full) | – | -9.61% (inactive) |
| C=CCN=C1N[C@@H](c2ccccc2)[C@H](C(=O)OC)[C@@H](C)N1CC | – | 1.47% (inactive) |
| O=C(Oc1ccccc1)[C@H]1O[C@H]1c1ccccc1 | – | 0.253% (inactive) |
| CC(=O)OC[C@H]1O[C@H](C#Cc2ccccc2)C=C[C@H]1O | – | 5.33% (inactive) |
| CCN1C(=O)NC(c2cccs2)C(C(C)=O)=C1C (stereo not given) | – | -8.85% (inactive) |

| SMILES | Potency | activity change, negative = inhibition |
| --- | --- | --- |
| C=C(C(C)=O)C(O)c1ccc(Cl)cc1 (stereo not given) | – | 4.53% (inactive) |
| CCN1C(=O)N[C@@H](CCc2ccccc2)[C@H](C(C)=O)[C@H]1C | inactive | – |
| COC(=O)C(C(=O)OC)C1c2ccccc2C=C(C2CC2)N1C(=O)OC (stereo not given) | inactive | – |
| C=CCOC(=O)C(C(C)=O)[C@@H](NC(=O)OC)c1ccc(Cl)cc1 (stereo not given in full) | – | 7.72% (inactive) |
| COC1=C[C@H](C(=O)NCCNC(C)=O)[C@H](C)[C@@H](c2ccccc2)CC1=O | – | -1.76% (inactive) |
| C=CCOC(=O)C(C(=O)CC)[C@@H](NC(=O)OC)c1ccc(F)cc1 (stereo not given in full) | – | 0.659% (inactive) |
| CCOC(=O)C(c1ccc(OC)c(OC)c1)C1c2ccccc2C=C(C)N1C(=O)OC (stereo not given) | – | -4.49% (inactive) |
| COCC1=Cc2cc3c(cc2C(C(C(=O)OC)C(=O)OC)N1C(=O)OC)OCO3 (stereo not given) | inactive | – |
| O=C1[C@@H]2[C@H]3[C@H](O)[C@H](O)CC(=NOC[C@@H](O)COCc4ccco4)[C@H]3CC[C@H]2C(=O)N1C[C@@H]1CCCO1 | – | 3.73% (inactive) |
| CCC=CCCC(OC(=O)c1ccc(Br)cc1)C1=CCCCC1=O (stereo not given) | – | 4.4% (inactive) |
| C[C@H]1C[C@@H](C)O[C@@]2(C1)C(=O)Nc1ccccc12 | inactive | – |
| C=C(C(C)=O)C(O)c1ccc([N+](=O)[O-])cc1 (stereo not given) | – | 7.18% (inactive) |
| C[C@H]1Cc2c(-c3ccccc3)nc3c(c2CO1)CN(C(=O)NCc1ccco1)CC3 | inactive | – |
| C=C(C)C(=O)C=CCCCC=CC(=O)OCC | – | -0.287% (inactive) |
| COc1ccc(O[C@H]2C=C[C@@H](c3ccccc3)O[C@H]2COC(=O)CCC(C)=NO[C@@H](C)c2cc(-c3c(C)cc(C)cc3C)no2)cc1 | – | 2.21% (inactive) |
| COc1cccc2c1[C@H](C=Cc1ccccc1)[C@@H]([C@H](O)CO)OC2 | – | -6.46% (inactive) |
| CC[C@H](C)[C@@H](NC(=O)O[C@@H]1C(=O)c2cc(OC)ccc2O[C@H]1c1ccc(OC)c(Br)c1)C(=O)OC | – | -4.79% (inactive) |
| CCOC(=O)NN=C1C[C@@H](O)[C@@H](O)[C@@H]2[C@H]3C(=O)N(Cc4ccc5c(c4)OCO5)C(=O)[C@@H]3CC[C@@H]12 | – | -2.57% (inactive) |
| CN1c2ccccc2[C@@]2(O)C(=O)[C@@]1(C)[C@@H]1c3ccccc3C[C@H]12 | – | -2.39% (inactive) |
| COC(=O)C1C[C@@]23C(=NN=C(SC)C2N(C)c2ccc(OC)cc23)N1C(C)=O (stereo not given in full) | – | -11.3% (inactive) |
